According to PubChem BioAssay AID651710 (Broad Institute, 2012):
Values joined by “and” are separate entries in the source; they are usually repeats but may differ in a detail not shown here. Equal values may be shown once. Among all 360,000 compounds or so, about 1,600 (0.44%) were called active.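 The calls were made as follows: active = every replicate showing at least 50% inhibition; inconclusive = mean inhibition at least 50% but not in every replicate; inactive = the rest.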 For the sample, actives were picked, then their nearest neighbours and some compounds at random. The source holds several records for some structures; these can differ, active in one and inactive in another.

Target: DNA repair protein RAD52 homolog (Homo sapiens) (UniProt P43351)
Sequence (P43351 whole entry, looked up): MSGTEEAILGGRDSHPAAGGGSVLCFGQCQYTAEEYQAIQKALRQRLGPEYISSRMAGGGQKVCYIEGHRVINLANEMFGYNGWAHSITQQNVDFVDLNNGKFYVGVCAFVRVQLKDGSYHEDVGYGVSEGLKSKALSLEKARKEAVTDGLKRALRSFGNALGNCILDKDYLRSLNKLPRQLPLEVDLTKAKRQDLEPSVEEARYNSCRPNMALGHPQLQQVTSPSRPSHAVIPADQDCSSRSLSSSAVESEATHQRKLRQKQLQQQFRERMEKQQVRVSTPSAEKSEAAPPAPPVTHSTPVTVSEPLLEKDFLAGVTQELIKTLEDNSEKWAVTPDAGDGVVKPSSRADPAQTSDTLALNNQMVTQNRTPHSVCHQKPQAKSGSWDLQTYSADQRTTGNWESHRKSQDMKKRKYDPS
Assay: RAD52 DNA annealing inhibitors, primary screen, biochemical, FRET, single point, set 2 (AID 651710)
Conditions: recombinant RAD52 DNA annealing, FRET fluorescence; at 18.7 µM; stronger effect = higher value

inhibition, active:
c1ccc2cc3c(NCCN4CCOCC4)ccnc3cc2c1 79%, NCCCNC(=S)NCCCN(Cc1ccc(Cl)cc1)c1ccc(Br)cn1 95%, CCN(CC)CCCNC(=O)c1cc2c(=O)[nH]c3ccc(C)cc3c2s1 54.3%, Cc1c(CCOC(=O)CC23CC4CC(CC(C)(C4)C2)C3)sc[n+]1Cc1ccc([N+](=O)[O-])cc1 57.8%, CCCCCCCCCCOC(=O)Cn1c(COc2ccc(C)cc2)[n+](C)c2ccccc21 79.8%, COc1ccc(NC(=O)C2C3CCC(O3)C2C(=O)O)cc1OC (stereo not drawn) 71.2%, CCN(CC(=O)Nc1ccc(NC(C)=O)cc1)C(=O)C1CC(=O)N(c2ccc3c(c2)OCCO3)C1 (stereo not drawn) 74.7%, C[C@@H]1CN([C@@H](C)CO)C(=O)Cc2cc(NC(=O)CCCN(C)C)ccc2O[C@@H]1CN(C)Cc1ccc(-c2ccccc2)cc1 86.8%, NC(N)=Nc1nc(-c2ccccc2)c2cc(Cl)ccc2n1 84.7%, C[C@@H]1CCCCO[C@H](CN(C)C(=O)CCCN(C)C)[C@H](C)CN([C@@H](C)CO)C(=O)c2cc(NS(=O)(=O)c3ccc(Cl)cc3)ccc2O1 52.5%, CCN1CCN(CCNC(=O)c2ccc(/C=C3/Sc4ccccc4N(Cc4cccc(C)c4)C3=O)cc2)CC1 51.6%, COc1cccc(NC(=O)Nc2ccc3c(c2)C(=O)N(C)C[C@@H](OC)[C@H](C)CN(CC2CC2)[C@H](C)CO3)c1 58.2%, CCCN(C)C[C@@H]1OCCCC[C@@H](C)Oc2ccc(NC(=O)Nc3ccc(C(F)(F)F)cc3)cc2C(=O)N([C@H](C)CO)C[C@H]1C 61.7%

inhibition, 56.8% (active) and 37.8% (inactive):
COc1ccccc1S(=O)(=O)N1C[C@@H]2N[C@H](C1)C2c1ccc(-c2cccc(C)c2)cc1 (stereo partly drawn)

inhibition, inactive:
COc1cccc(NC(=O)Nc2ccc3c(c2)C(=O)N(C)C[C@H](OC)[C@@H](C)CN[C@@H](C)CO3)c1 45.9%, C[C@@H]1CN([C@H](C)CO)C(=O)c2cc(NS(=O)(=O)c3cccs3)ccc2O[C@@H](C)CCCCO[C@@H]1CN(C)S(=O)(=O)c1cccs1 -0.96%, COc1ccccc1-c1ccc2c(c1)O[C@@H](CN(C)CC1CCOCC1)[C@H](C)CN([C@@H](C)CO)S2(=O)=O 17%, O=C(NCCCN1CCOCC1)c1cn(-c2ccccc2)nc1-c1ccc(F)cc1 -2.27%, CN(C)C(=O)C[C@@H]1C[C@@H]2c3cc(NC(=O)c4ccc5c(c4)OCO5)ccc3O[C@@H]2[C@H](CO)O1 5.11%, CCCNC(=O)N(C)C[C@@H]1Oc2ncc(C#CC(C)C)cc2C(=O)N([C@H](C)CO)C[C@H]1C -2.25%, CO[C@@H]1CN(C)C(=O)c2ccc(NC(=O)Nc3ccccc3)cc2OC[C@@H](C)N(C(=O)CN(C)C)C[C@H]1C 5.57%, Fc1ccc(-c2ccc(NCCN3CCOCC3)nn2)cc1 -7.71%, CC(=O)N(C)C[C@H]1[C@H](c2ccc(C3=CCCCC3)cc2)[C@H](CO)N1CC1CC1 17.9%, O=C(NCCN1CCOCC1)c1cccc(S(=O)(=O)Nc2ccc(F)cc2)c1 2.89%, Cc1cc(N2CCN(C)CC2)nc2ccc(NC(=S)N3CCOCC3)cc12 46.4%, CN(C)CC(=O)N1[C@@H](C#N)[C@@H](c2ccccc2-c2ccccc2F)[C@@H]1CO -4.36%, CC(=O)N(C)C[C@@H]1Oc2cc(-c3ccncc3)ccc2S(=O)(=O)N([C@@H](C)CO)C[C@H]1C 3.3%, CO[C@@H]1CN(C)C(=O)c2ccc(NC(C)=O)cc2OC[C@@H](C)N(Cc2ccc(-c3ccccn3)cc2)C[C@H]1C 20.8%, CCCNC(=O)N(C)C[C@H]1Oc2cc(C#CC(C)(C)O)ccc2S(=O)(=O)N([C@H](C)CO)C[C@@H]1C -3.15%, CCCN(C)C[C@@H]1Oc2ncc(-c3cccc(C(=O)N(C)C)c3)cc2C(=O)N([C@H](C)CO)C[C@@H]1C -4.17%, COc1ccc(NC(=O)N(C)C[C@@H]2Oc3c(NS(C)(=O)=O)cccc3C(=O)N([C@H](C)CO)C[C@H]2C)cc1 1.83%, C[C@@H]1CN([C@H](C)CO)C(=O)c2cccc(NC(=O)C3CCOCC3)c2O[C@H]1CN(C)S(=O)(=O)c1ccc(Cl)cc1 -3.65%, COCc1c(C(=O)OCC(=O)Nc2ccc(OC(F)F)cc2)oc2ccccc12 -1.64%, C[C@H]1CCCCO[C@H](CN(C)S(=O)(=O)c2ccc(F)cc2)[C@@H](C)CN([C@@H](C)CO)C(=O)c2cc(NS(=O)(=O)c3cn(C)cn3)ccc2O1 -9.68%, COCCNC(=O)C[C@@H]1C[C@@H]2c3cc(NC(=O)Nc4ccc(C(F)(F)F)cc4)ccc3O[C@@H]2[C@@H](CO)O1 1.63%, C[C@@H]1CN([C@@H](C)CO)C(=O)c2cc(NC(=O)Nc3ccc4c(c3)OCO4)ccc2O[C@@H](C)CCCCO[C@@H]1CN(C)Cc1ccccc1 -6.98%, COc1cccc(C(=O)Nc2ccc3c(c2)C(=O)N(C)C[C@@H](OC)[C@H](C)CN(C(=O)C2CCOCC2)[C@H](C)CO3)c1 -0.027%, C[C@H](CO)N1C[C@H](C)[C@@H](CN(C)Cc2ccc(Cl)c(Cl)c2)Oc2ccc(NC(=O)Cn3cnnn3)cc2CC1=O 5.4%, CC=Cc1ccc2n(c1=O)C[C@@H]1[C@@H](CO)[C@H](C(=O)NCCCN3CCOCC3)[C@H]2N1Cc1cocn1 (mixture of isomers) -8.14%, C[C@H]1CN([C@@H](C)CO)C(=O)c2cccc(NS(=O)(=O)c3cn(C)cn3)c2O[C@H]1CN(C)C(=O)Nc1ccc2c(c1)OCO2 -13.3%, CC(=O)N1[C@@H](CO)[C@H](c2ccccc2)[C@@H]1CN(C(=O)c1ccccc1)C(C)C -18%, CO[C@H]1CN(C)C(=O)c2ccc(NC(=O)Nc3ccc(F)cc3)cc2OC[C@@H](C)NC[C@H]1C -5.12%, OC[C@H]1[C@H](c2ccc(-c3cccnc3)cc2)[C@H]2CN(Cc3ccccn3)CCCCN21 -13.2%, COc1ccc(CN(C)C[C@@H]2OCCCC[C@@H](C)Oc3ccc(NS(=O)(=O)c4ccc(C)cc4)cc3C(=O)N([C@@H](C)CO)C[C@H]2C)cc1 21%, CC(C)CC#Cc1ccc2c(c1)O[C@H](CN(C)S(=O)(=O)c1cccc(F)c1)[C@@H](C)CN([C@@H](C)CO)S2(=O)=O 10.9%, Cc1nc2ccccc2c2oc(C(=O)NCCCN3CCC(C)CC3)cc12 24.5%, CCCNC(=O)C[C@@H]1CC[C@@H]2[C@H](COc3ccc(NC(=O)C4CCOCC4)cc3C(=O)N2C)O1 8.28%, O=C(C[C@@H]1C=C[C@@H](NC(=O)C2CCC2)[C@H](CO)O1)NCC1CC1 -2.1%, COc1cccc(NC(=O)N[C@H]2C=C[C@H](CC(=O)NCc3ccccn3)O[C@@H]2CO)c1 -25.9%, C[C@H](CO)N1C[C@H](C)[C@@H](CN(C)Cc2ccc(-c3ccccc3)cc2)Oc2ccc(NC(=O)CCC(F)(F)F)cc2CC1=O 23.2%, C[C@H](CO)N1C[C@H](C)[C@H](CN(C)Cc2ccc(C(F)(F)F)cc2)OCCCC[C@H](C)Oc2ccc(NS(=O)(=O)c3ccc(Cl)cc3)cc2C1=O 5.56%, CN(C)C(=O)C[C@H]1CC[C@H](NC(=O)NC2CCCC2)[C@@H](CO)O1 -3.59%, CCCn1c2ccccc2c2cnn(CC(=O)NCCCN3CCCCC3CC)c(=O)c21 (stereo not drawn) 6.95%, O=C(Nc1ccc(S(=O)(=O)Nc2nccs2)cc1)c1cc(-c2ccncc2)nc2ccccc12 -42.2%, COc1ccc(CN(C)C[C@H]2OCCCC[C@H](C)Oc3ccc(NC(=O)c4ccccc4)cc3C(=O)N([C@@H](C)CO)C[C@@H]2C)cc1 28.1%, CN(C)C(=O)c1cccc(-c2cnc3c(NC=O)cc(-c4ccc(F)cc4)cn23)c1 -55.7%, COc1ccc(NC(=O)Nc2ccc3c(c2)[C@@H]2C[C@H](CC(=O)N4CCCCC4)O[C@H](CO)[C@@H]2O3)cc1 -6.62%, O=C(NC[C@H]1CC[C@H]2[C@H](CN2Cc2cccc(Cl)c2)O1)C1CC1 -6.18%, CN(C)C(=O)c1cccc(-c2ccccc2[C@@H]2[C@@H](CO)N(C(=O)C3CCCCC3)[C@H]2C#N)c1 6.38%, O=C(Nc1ccccc1)N[C@H]1CC[C@H](CCNC(=O)c2ccccc2F)O[C@H]1CO -10.3%, CN(C)CC(=O)Nc1ccc2c(c1)[C@H]1C[C@H](CC(=O)NCc3ccccc3)O[C@@H](CO)[C@H]1O2 -10.3%, CC=Cc1ccc2n(c1=O)C[C@@H]1[C@@H](CO)[C@H](C(=O)NCCC)[C@H]2N1C(=O)C1CC1 (mixture of isomers) 6.42%, COc1ccccc1S(=O)(=O)N(C)C[C@H]1Oc2cc(C#CCC3CCCC3)ccc2S(=O)(=O)N([C@@H](C)CO)C[C@H]1C 9.21%, Cc1ccc(-c2ccc3c(c2)O[C@@H](CN(C)C(=O)CC2CC2)[C@@H](C)CN([C@@H](C)CO)S3(=O)=O)cc1 18.4%, CN(C)C(CNC(=O)c1ccc(OCc2cn3ccccc3n2)cc1)c1ccco1 (stereo not drawn) -13.9%, N#Cc1cccc(-c2ccc(C3[C@H]4CNC[C@@H]3N4Cc3cncnc3)cc2)c1 (stereo partly drawn) -10.4%, Nc1c(C(=O)OCC(=O)Nc2ccc(OC(F)F)cc2)[nH]c(=O)[nH]c1=O -4.75%, Cc1cccc(C(=O)OC(C)CN2CCN(C)CC2)c1 (stereo not drawn) -5.75%, Cc1cc(N2CCOCC2)nc2ccc(NC(=S)N3CCN(Cc4ccccc4)CC3)cc12 -21.2%, C[C@@H]1CN([C@@H](C)CO)S(=O)(=O)c2ccc(/C=C/c3ccccc3)cc2O[C@H]1CN(C)C(=O)C1CC1 14.6%, N#Cc1ccc(-c2ccc(C3[C@@H]4CN(S(=O)(=O)c5ccccc5F)C[C@H]3N4)cc2)cc1 (stereo partly drawn) -15.8% and -46.3%, N#Cc1cccc(-c2ccc(C3[C@@H]4CN(C(=O)C5CCC5)C[C@H]3N4)cc2)c1 (stereo partly drawn) -9.39% and 14.7%

inhibition, 73.9% (active) and 22.4% (inactive):
N#Cc1cccc(-c2ccc(C3[C@H]4CNC[C@@H]3N4S(=O)(=O)c3ccc(-c4ccccc4)cc3)cc2)c1 (stereo partly drawn)
